The sequences below were run on LXRb homodimer (NR concentration 270 nM) (assay: PBM binding z-score (relative to random genomic background probes); higher = stronger binding; sequences stand for … in GC…GCGATTGACAGCGTAGAATGAAGG).
Summary of the method: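 Custom Agilent 4×180K protein-binding microarrays carried double-stranded probes, each with a 34-nt variable region. These regions held direct-repeat seeds, single-nucleotide variants, half-site ablations and random human genomic background sequences. Ligand-free nuclear receptor dimers were incubated on the arrays for 1 h, antibodies against each partner (one per run) detected binding, and scanned fluorescence was regression-normalized. Binding z-scores take the random background probes as reference.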
With CCTTACGGGTCACTAACAGGTTATAGCATTTGGA the PBM binding z-score was 0.319.
CCTACTAGGCCAAAGGTCATTGATTCCAATGCTC showed a PBM binding z-score of 1.48.
In the case of TAGCCTAGGTTATTCAGGGGCCAGTATAGAAAGC, the PBM binding z-score is reported as 0.216.
In the case of ATCGGAAGGTCGTGAGGTGAGTATACAGAAAGGC, the PBM binding z-score is reported as 0.0341.
CGTCCAAGGTCAATGGTAGGTCAGTGAAAGCATT was tested, and the PBM binding z-score was 0.432.
TCTAGTTGGTCACGGAGGTCGCACACGACGGGTA gave a PBM binding z-score of 0.0566.
In the case of CCGACTGGGGCAGAAAGGTTACCATGCCATCCGG, the PBM binding z-score is reported as -1.31.
Work on CCTACTGGGCCAAAAAGGTGATTGATGCCGATAA yielded a PBM binding z-score of -0.963.
TCATATAGGTAAAGGCGAAAGTCGAACGATATGA gave a PBM binding z-score of -0.044.
In the case of AGAAAGAGGTTAAGATCAGGGAAACAGAATACAT, the PBM binding z-score is reported as 0.766.
TCATATAGGTAAGGGTGAAAGTCGAACGATATGA gave a PBM binding z-score of -0.563.
In the case of GGAACGAGGGCATTCGACTTGATAGCATGGCGAT, the PBM binding z-score is reported as -0.467.
Sequence AGAATGAGGTTATTAAGATCACGGAATTGCGGTC has a PBM binding z-score of 0.0573.
Sequence ATATGTACGTTAGCTGGGGTCATTCAGACTAGGC has a PBM binding z-score of 1.42.
In the case of CCTTTTAGTTGACCATAAGGGCAACCGAAGCTCG, the PBM binding z-score is reported as 1.3.
With CCTACTGGGCCAAAGTTCATTGATTCCAATGCTC the PBM binding z-score was 0.0133.
With ATTCAAAGTTCAGGACGAGGTAACGTAAAGCACG the PBM binding z-score was 1.06.
Sequence TCATATATGTAATACAGGTGAAAGTCGGCATCTA has a PBM binding z-score of 0.395.
With TCTCGGAGGACACGAAAGGTCAGAGTTCGACATC the PBM binding z-score was 0.134.
Work on GCTAGCAGGCCATATGGGTCACTCAATGACGGGC yielded a PBM binding z-score of -0.907.
Sequence CCAGACAGGTGAAAGGTAACTGAGTCTGGTACGC has a PBM binding z-score of -0.541.
AGTCAAAGTTCATCTCGGTAACGTAAGATATGCT showed a PBM binding z-score of 1.92.

From the supplement of paper PMC6555819
